“And” between values parts separate entries of the source, which are not always exact repeats. Equal entries are not always repeated. Compounds without any hit were thinned out: in the full panel of roughly 79,000, 15% have a hit. A structure can be active in one record and inactive in another. The source made the active and inactive calls. Rule as the data show it: active = growth inhibition above about 70%; inactive = the rest.

We go through 33 compounds from PubChem BioAssay (NCI).

The nature of one experiment: NCI Yeast Anticancer Drug Screen. Data for the sgs1 mgt1 strain (AID 161).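 Also: 0% = growth of cultures given vehicle only.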 The following applies: S. cerevisiae sgs1 mgt1 strain, at 5.0 µM (retest, dose inferred, filed as 0.5), stronger effect = higher value. In a few lines: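 Percent growth inhibition was derived by comparing compound-exposed mutant yeast with vehicle-exposed cultures. The strain carries alterations in DNA damage repair.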
Consider `CNC(=O)OCc1c(COC(=O)NC)c(C)n(-c2ccc(Cl)c(Cl)c2)c1C`, for which the growth inhibition is 5% (inactive).

With `COc1ccc2nc(N/N=C/c3sccc3C)cc(C)c2c1`, the growth inhibition was 96% (active).

For `CCCCCCCCCCCC[N+](C)(C)Cc1ccccc1` (tested in a mixture with another compound), the growth inhibition is 93% (active) and 95% (active) and 89% (active).

As to `CC(C)c1ccc(O)c(=O)cc1`, the growth inhibition was 4% (inactive) and 6% (inactive).

As to `S=c1[nH]nc(Cc2ccccc2)c(=S)[nH]1`, the growth inhibition was 41% (inactive).

Take `COc1ccc2nc3cccc([N+](=O)[O-])c3c(NCCCO)c2c1`: the growth inhibition is 95% (active).

On to `CCN(CC)CCSc1c2ccccc2nc2cc(NCC(=O)Nc3ccccc3-c3ccccc3NC(=O)CNc3ccc4c(SCCN(CC)CC)c5ccccc5nc4c3)ccc12`, for which the growth inhibition was 21% (inactive).

Consider `Cc1ccc(N(C=O)c2c([N+](=O)[O-])cc([N+](=O)[O-])c3c2=[N+]([O-])CN=3)cc1`, for which the growth inhibition is 12% (inactive).

Regarding `Nc1ccccc1SSc1ccccc1N`, the growth inhibition was 67% (inactive) and 13% (inactive) and 41% (inactive).

Take `COc1ccc(C(=O)OCCc2ccccc2)cc1`: the growth inhibition is 7% (inactive).

Consider `COc1ccc(C(=O)NCCN(C)C)c2nc3ccccc3cc12`, for which the growth inhibition is 18% (inactive).

Take `NCC(O)CSCc1ccc(Cl)cc1` (stereo unspecified): the growth inhibition was -7% (inactive).

Consider `O=c1[nH]c(=O)n(CCCO)cc1F`, for which the growth inhibition is 58% (inactive).

Regarding `CCCCCCCCCCCC[N+](C)(C)C`, the growth inhibition is -8% (inactive) and -3% (inactive) and 49% (inactive).

Take `COc1ccc(/C(=N/O)c2ccccc2C2=Nc3ccccc3C(NCc3ccccc3)O2)cc1C` (stereo unspecified): the growth inhibition was -3% (inactive).

On to `CCCC(=O)OC(OC(=O)CCC)c1ccc([N+](=O)[O-])o1`, for which the growth inhibition was 14% (inactive).

On to `O=C(/C(=C/c1ccccc1)CBr)c1ccccc1`, for which the growth inhibition is 50% (inactive).

`O=C(Cc1ccccc1F)NC1=C(Cl)C(=O)c2ccccc2C1=O`: the growth inhibition was 1% (inactive).

`Cc1cccc(N2CCN(C(=O)/C(=C/c3ccccc3)NC(=O)c3ccccc3)CC2)c1`: the growth inhibition was 0% (inactive).

With `OCC(O)C(O)C(O)C(O)c1nc2ccccc2[nH]1` (stereo unspecified), the growth inhibition was 3% (inactive) and -6% (inactive).

Regarding `c1cc(Nc2ccc3c(c2)OCO3)c2cc(C3CCCCC3)ccc2n1`, the growth inhibition was 0% (inactive).

For `Cc1ccc2nc(N/N=C/c3ccc(C)s3)cc(C)c2c1`, the growth inhibition is 10% (inactive).

As to `COc1cc(NCCCCCNC(C)C)c2ncccc2c1Cl`, the growth inhibition is 5% (inactive).

Turning to `COc1cccc2c1C(=O)c1c(O)c3c(c(O)c1C2=O)CC(O)(C(=O)CO)CC3OC1CC(N)C(O)C(C)O1` (stereo unspecified), the growth inhibition was 7% (inactive) and 16% (inactive) and 25% (inactive).

Consider `COc1ccc2cc(CN3CCC(C4CCN(Cc5ccc6cc(OC)ccc6c5)CC4)CC3)ccc2c1`, for which the growth inhibition was 7% (inactive).

`CC(=O)O/N=C/c1c2ccccc2cc2ccccc12`: the growth inhibition was 30% (inactive).

Consider `CC[C@@]1(OC(=O)CN(C)C)C(=O)OCc2c1cc1n(c2=O)Cc2cc3ccccc3nc2-1`, for which the growth inhibition is 38% (inactive).

On to `CC1(C)CC(=O)C(C(CC(c2ccccc2)c2cc3c(cc2O)OCO3)C2=C(O)CC(C)(C)CC2=O)=C(O)C1` (stereo unspecified), for which the growth inhibition was 0% (inactive).

With `CCCCCCC(CCl)c1sc(-c2csc(CCNC(=O)OC(C)(C)C)n2)nc1C(=O)OC` (stereo unspecified), the growth inhibition was 17% (inactive).

In the case of `COc1nc(N)c(N=CC(OC(C)=O)C(OC(C)=O)C(COC(C)=O)OC(C)=O)c(=O)n1C` (stereo unspecified), the growth inhibition is 8% (inactive) and 6% (inactive) and 29% (inactive).

Take `Cc1ccc2c(/C=C/c3ccc(N(C)C)cc3)ccnc2c1C`: the growth inhibition was 33% (inactive).

Consider `Cc1cc(SC#N)ccc1O`, for which the growth inhibition was -2% (inactive) and 6% (inactive).

As for `O=C1C(Br)=CC(Br)(Br)C=C1Br`, the growth inhibition was -27% (inactive).

The same experiment, now with this note: S. cerevisiae sgs1 mgt1 strain, at 50.0 µM (retest, dose inferred, filed as 5.0), stronger effect = higher value.
With `CNC(=O)OCc1c(COC(=O)NC)c(C)n(-c2ccc(Cl)c(Cl)c2)c1C`, the growth inhibition was 23% (inactive).

Turning to `COc1ccc2nc(N/N=C/c3sccc3C)cc(C)c2c1`, the growth inhibition was 96% (active).

For the compound `CCCCCCCCCCCC[N+](C)(C)Cc1ccccc1` (tested in a mixture with another compound), the growth inhibition was 100% (active) and 99% (active).

As for `CC(C)c1ccc(O)c(=O)cc1`, the growth inhibition was 42% (inactive) and 31% (inactive) and 1% (inactive).

As to `S=c1[nH]nc(Cc2ccccc2)c(=S)[nH]1`, the growth inhibition was 83% (active).

Regarding `COc1ccc2nc3cccc([N+](=O)[O-])c3c(NCCCO)c2c1`, the growth inhibition is 98% (active).

Regarding `CCN(CC)CCSc1c2ccccc2nc2cc(NCC(=O)Nc3ccccc3-c3ccccc3NC(=O)CNc3ccc4c(SCCN(CC)CC)c5ccccc5nc4c3)ccc12`, the growth inhibition is 97% (active).

In the case of `Cc1ccc(N(C=O)c2c([N+](=O)[O-])cc([N+](=O)[O-])c3c2=[N+]([O-])CN=3)cc1`, the growth inhibition is 84% (active).

On to `Nc1ccccc1SSc1ccccc1N`, for which the growth inhibition is 99% (active) and 12% (inactive).

Take `COc1ccc(C(=O)OCCc2ccccc2)cc1`: the growth inhibition is 32% (inactive).

Consider `COc1ccc(C(=O)NCCN(C)C)c2nc3ccccc3cc12`, for which the growth inhibition was 39% (inactive).

As to `NCC(O)CSCc1ccc(Cl)cc1` (stereo unspecified), the growth inhibition was 25% (inactive).

In the case of `O=c1[nH]c(=O)n(CCCO)cc1F`, the growth inhibition was 76% (active).

In the case of `CCCCCCCCCCCC[N+](C)(C)C`, the growth inhibition was 98% (active) and 97% (active) and 99% (active).

Regarding `COc1ccc(/C(=N/O)c2ccccc2C2=Nc3ccccc3C(NCc3ccccc3)O2)cc1C` (stereo unspecified), the growth inhibition is 85% (active).

Regarding `CCCC(=O)OC(OC(=O)CCC)c1ccc([N+](=O)[O-])o1`, the growth inhibition was 55% (inactive).

As for `O=C(/C(=C/c1ccccc1)CBr)c1ccccc1`, the growth inhibition was 99% (active).

On to `O=C(Cc1ccccc1F)NC1=C(Cl)C(=O)c2ccccc2C1=O`, for which the growth inhibition is 54% (inactive).

On to `Cc1cccc(N2CCN(C(=O)/C(=C/c3ccccc3)NC(=O)c3ccccc3)CC2)c1`, for which the growth inhibition is 56% (inactive).

Regarding `OCC(O)C(O)C(O)C(O)c1nc2ccccc2[nH]1` (stereo unspecified), the growth inhibition is 1% (inactive) and -14% (inactive).

On to `c1cc(Nc2ccc3c(c2)OCO3)c2cc(C3CCCCC3)ccc2n1`, for which the growth inhibition is 46% (inactive).

On to `Cc1ccc2nc(N/N=C/c3ccc(C)s3)cc(C)c2c1`, for which the growth inhibition is 9% (inactive).

For the compound `COc1cc(NCCCCCNC(C)C)c2ncccc2c1Cl`, the growth inhibition was 28% (inactive).

`COc1cccc2c1C(=O)c1c(O)c3c(c(O)c1C2=O)CC(O)(C(=O)CO)CC3OC1CC(N)C(O)C(C)O1` (stereo unspecified): the growth inhibition is 0% (inactive) and 4% (inactive) and 71% (active).

As to `COc1ccc2cc(CN3CCC(C4CCN(Cc5ccc6cc(OC)ccc6c5)CC4)CC3)ccc2c1`, the growth inhibition was 4% (inactive).

In the case of `CC(=O)O/N=C/c1c2ccccc2cc2ccccc12`, the growth inhibition is 88% (active).

Regarding `CC[C@@]1(OC(=O)CN(C)C)C(=O)OCc2c1cc1n(c2=O)Cc2cc3ccccc3nc2-1`, the growth inhibition was 95% (active).

On to `CC1(C)CC(=O)C(C(CC(c2ccccc2)c2cc3c(cc2O)OCO3)C2=C(O)CC(C)(C)CC2=O)=C(O)C1` (stereo unspecified), for which the growth inhibition is 96% (active).

For `CCCCCCC(CCl)c1sc(-c2csc(CCNC(=O)OC(C)(C)C)n2)nc1C(=O)OC` (stereo unspecified), the growth inhibition is 27% (inactive).

On to `COc1nc(N)c(N=CC(OC(C)=O)C(OC(C)=O)C(COC(C)=O)OC(C)=O)c(=O)n1C` (stereo unspecified), for which the growth inhibition is 13% (inactive) and -2% (inactive) and -3% (inactive).

As to `Cc1ccc2c(/C=C/c3ccc(N(C)C)cc3)ccnc2c1C`, the growth inhibition is 87% (active).

Regarding `Cc1cc(SC#N)ccc1O`, the growth inhibition is 92% (active) and 77% (active) and 63% (inactive).

Take `O=C1C(Br)=CC(Br)(Br)C=C1Br`: the growth inhibition was 100% (active).
